Source: paper PMC4336329 (PLoS ONE, 2015)
The campaign covered roughly 310,000 compounds. About 14,000 (4.5%) showed an effect of 50% or more. Effects have a minus sign here. The list comes from a sample in which strong results are over-represented; it also holds similar structures and randomly drawn compounds.

biological target: human ether-à-go-go-related gene (hERG) potassium channel (human, UniProt Q12809); assay: primary screen, population patch clamp on CHO cells stably expressing hERG; higher = less effect of the substance
Sequence (Q12809 whole entry, looked up): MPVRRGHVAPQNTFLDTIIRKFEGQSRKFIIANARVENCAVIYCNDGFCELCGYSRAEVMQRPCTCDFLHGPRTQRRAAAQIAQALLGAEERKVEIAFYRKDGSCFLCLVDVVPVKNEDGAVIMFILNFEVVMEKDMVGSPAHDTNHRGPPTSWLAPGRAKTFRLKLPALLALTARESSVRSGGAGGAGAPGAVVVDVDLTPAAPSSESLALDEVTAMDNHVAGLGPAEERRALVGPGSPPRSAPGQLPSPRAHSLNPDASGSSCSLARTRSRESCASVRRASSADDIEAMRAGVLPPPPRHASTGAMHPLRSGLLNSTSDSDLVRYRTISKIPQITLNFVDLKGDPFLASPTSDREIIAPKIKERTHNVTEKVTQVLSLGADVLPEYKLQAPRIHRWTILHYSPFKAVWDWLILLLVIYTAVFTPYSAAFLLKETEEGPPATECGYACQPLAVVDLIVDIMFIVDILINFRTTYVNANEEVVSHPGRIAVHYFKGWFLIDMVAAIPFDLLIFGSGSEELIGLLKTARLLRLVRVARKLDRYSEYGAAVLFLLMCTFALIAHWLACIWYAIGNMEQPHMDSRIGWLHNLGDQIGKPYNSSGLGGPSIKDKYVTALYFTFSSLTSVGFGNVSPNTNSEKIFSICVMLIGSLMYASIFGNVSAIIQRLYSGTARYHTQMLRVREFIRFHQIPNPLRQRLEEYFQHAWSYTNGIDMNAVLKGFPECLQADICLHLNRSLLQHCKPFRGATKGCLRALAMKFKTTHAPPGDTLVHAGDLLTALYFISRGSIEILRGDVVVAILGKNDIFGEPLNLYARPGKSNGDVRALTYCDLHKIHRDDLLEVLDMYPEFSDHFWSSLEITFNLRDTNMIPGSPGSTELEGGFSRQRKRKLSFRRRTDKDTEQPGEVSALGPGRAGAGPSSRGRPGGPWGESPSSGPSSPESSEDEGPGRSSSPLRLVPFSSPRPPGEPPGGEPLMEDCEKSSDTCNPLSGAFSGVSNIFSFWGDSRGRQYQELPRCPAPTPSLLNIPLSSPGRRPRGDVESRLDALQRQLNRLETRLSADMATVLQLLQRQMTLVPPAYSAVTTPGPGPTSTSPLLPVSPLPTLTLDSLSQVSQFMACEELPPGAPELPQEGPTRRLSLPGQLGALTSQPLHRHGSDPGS
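Further: peak tail current of the secondary pulse compared with the same well before compound.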

Compared with `CCOc1ccc(-c2cc(C(=O)N3CCN(c4ccccn4)CC3)c3ccccc3n2)cc1`, `COc1ccc(-c2csc(N3CCC(c4ccccc4)CC3)n2)cc1` is higher in “hERG current change (%, negative = inhibition) at 10uM” value: 2.79% for the first, 23.2% for the second.

Compared with `Cn1ncc2c(Nc3ccc([N+](=O)[O-])cc3)nc(Cl)nc21`, `O=[N+]([O-])c1ccc(S(=O)(=O)NCCN2CCOCC2)cc1` is lower in “hERG current change (%, negative = inhibition) at 10uM” value: 18.9% for the first, 11.2% for the second.

Going from `Cc1ccc(-c2nnc(N3CCC(C)CC3)c3ccccc23)cc1` to `COc1nnc(-c2ccc(N3CCOCC3)c(NC(=O)C3CCCCC3)c2)c2ccccc12`, the “hERG current change (%, negative = inhibition) at 10uM” value falls from 3.1% to -37.3%.

Going from `O=C(C1CCC(C(=O)N2CCCCC2)CC1)N1CCCCC1` (stereo not drawn) to `O=C(C1CCN(Cc2nc(-c3ccc(Cl)cc3)no2)CC1)N1CCOCC1`, the “hERG current change (%, negative = inhibition) at 10uM” value falls from 6.09% to -61.9%.

Compared with `O=C(CSc1nc2c([nH]c3ccccc32)c(=O)n1-c1ccccc1)NCC1CCCO1` (stereo not drawn), `Cn1c(=O)n(CCc2ccccc2)c(=O)c2c1nc1n2CCCN1c1ccccc1` is lower in “hERG current change (%, negative = inhibition) at 10uM” value: 3.52% for the first, -20.7% for the second.

First: CN(C)c1ccc(C(CNC(=O)Cc2cccc3ccccc23)N(C)C)cc1 (stereo not drawn)
Second: Cc1cccc2sc(N(CCCN(C)C)C(=O)CCc3ccccc3)nc12.Cl
The “hERG current change (%, negative = inhibition) at 10uM” value of the first is higher: -32.8% for the first, -54.1% for the second.

Going from `CC(=O)N1c2ccc(S(=O)(=O)NCCC(=O)Nc3ccc(OC(F)(F)F)cc3)cc2CC1C` (stereo not drawn) to `Cc1ccc(OC(=O)CCS(=O)(=O)c2ccc(C)cc2)cc1`, the “hERG current change (%, negative = inhibition) at 10uM” value falls from -13.6% to -24.4%.

First: COCCN(C(=O)c1csnn1)C(C(=O)NC1CCCCC1)c1ccccc1F (stereo not drawn)
Second: COc1ccc(S(=O)(=O)N2CCN(CC(=O)NC3CCCC3)CC2)cc1
The “hERG current change (%, negative = inhibition) at 10uM” value of the first is higher: 3.83% for the first, 0.823% for the second.

Compared with `CCc1cc2c(=O)n(Cc3ccco3)c(SCC(=O)N3CCCc4ccccc43)nc2s1`, `CCc1cc2c(=O)n(Cc3ccco3)c(SCC(=O)N(C)C3CCS(=O)(=O)C3)nc2s1` (stereo not drawn) is lower in “hERG current change (%, negative = inhibition) at 10uM” value: -23.4% for the first, -79.1% for the second.

Compared with `CCc1cc2c(SCC(=O)N(C)C3CCS(=O)(=O)C3)ncnc2s1` (stereo not drawn), `CC(C)Cn1c(SCC(=O)N(C)C2CCS(=O)(=O)C2)nc2cc(Cl)ccc2c1=O` (stereo not drawn) is lower in “hERG current change (%, negative = inhibition) at 10uM” value: -20.1% for the first, -31.5% for the second.

First: CCN(C(=O)CSc1nc2cc(Cl)ccc2c(=O)n1CC(C)C)C1CCS(=O)(=O)C1 (stereo not drawn)
Second: CCN(C(=O)CSc1nc2cc(Cl)ccc2c(=O)n1Cc1ccco1)C1CCS(=O)(=O)C1 (stereo not drawn)
The “hERG current change (%, negative = inhibition) at 10uM” value of the first is higher: 2.51% for the first, -74.7% for the second.

First: COc1ccc(CNC(=O)[C@H](C)NC(=O)C2CCN(C(=O)[C@@H](N)CCSC)CC2)cc1
Second: CC1CCCN(CCCOc2ccc([N+](=O)[O-])cc2)C1.O=C(O)C(=O)O (stereo not drawn)
The “hERG current change (%, negative = inhibition) at 10uM” value of the first is higher: 5.47% for the first, -74.7% for the second.

First: O=C1C=C(O)CC(c2ccco2)C1 (stereo not drawn)
Second: O=C(/C=C/c1ccco1)Nc1ccc2nc3n(c(=O)c2c1)CCCC3
The “hERG current change (%, negative = inhibition) at 10uM” value of the first is higher: 9.75% for the first, -8.17% for the second.

Going from `N#CCC(=O)N1CCn2c1nc1ccccc12` to `CN(c1ccccc1C(=O)N1CCCC1)S(C)(=O)=O`, the “hERG current change (%, negative = inhibition) at 10uM” value falls from 17.2% to -9.73%.

First: COc1cc(/C=C2/C(=N)N3C=CSC3=NC2=O)ccc1OCCCOc1cc(C)ccc1C
Second: Cc1ccc2nc(N(CCCN(C)C)C(=O)CCc3ccccc3)sc2c1.Cl
The “hERG current change (%, negative = inhibition) at 10uM” value of the first is higher: 2.54% for the first, -66% for the second.

Compared with `CC1CN(CCOc2ccc([N+](=O)[O-])cc2)CC(C)O1.O=C(O)C(=O)O` (stereo not drawn), `CC1CN(CCCOc2ccc([N+](=O)[O-])cc2)CC(C)O1.O=C(O)C(=O)O` (stereo not drawn) is lower in “hERG current change (%, negative = inhibition) at 10uM” value: -46.2% for the first, -71.6% for the second.

Going from `COC(=O)c1ccc(OCCCCN2CC(C)OC(C)C2)cc1.O=C(O)C(=O)O` (stereo not drawn) to `CC1CN(CCCCOc2ccc(F)cc2)CC(C)O1.O=C(O)C(=O)O` (stereo not drawn), the “hERG current change (%, negative = inhibition) at 10uM” value falls from -20% to -42.7%.

Going from `CC1CC(C)CN(CCCOc2ccccc2[N+](=O)[O-])C1.O=C(O)C(=O)O` (stereo not drawn) to `CC1CC(C)CN(CCCCOc2ccc([N+](=O)[O-])cc2)C1.O=C(O)C(=O)O` (stereo not drawn), the “hERG current change (%, negative = inhibition) at 10uM” value falls from -35.5% to -78.8%.

First: CC1CCCN(CC(=O)Nc2cccc([N+](=O)[O-])c2)C1 (stereo not drawn)
Second: O=[N+]([O-])c1ccc(-c2ccc(S(=O)(=O)NCCN3CCCC3)cc2)cc1
The “hERG current change (%, negative = inhibition) at 10uM” value of the first is higher: -16.7% for the first, -77.7% for the second.

Going from `O=C(CSc1nnc(COc2ccc(Br)cc2)o1)N1CCOCC1` to `Cc1ccc(-n2c(SCC(=O)N3CCOCC3)nnc2-c2cccnc2)cc1C`, the “hERG current change (%, negative = inhibition) at 10uM” value rises from -17% to -16.9%.

Compared with `N#Cc1ccc(OCC(=O)Nc2ccc3[nH]c(=O)[nH]c3c2)cc1`, `COc1cccc(C(=O)Oc2ccc3ccc(=O)oc3c2)c1` is higher in “hERG current change (%, negative = inhibition) at 10uM” value: -4.57% for the first, 42.3% for the second.

First: C=CCn1c(O)c(C(CC)=Nc2cccc(C(=O)O)c2)c(=O)[nH]c1=O
Second: CCN1C(=NCc2cccc(Cl)c2)N[C@@H](c2cccc(F)c2)C(C(=O)OC)=C1C
The “hERG current change (%, negative = inhibition) at 10uM” value of the first is higher: 11.6% for the first, -41.4% for the second.

First: CSc1ccccc1OCc1cc(C(=O)NCCCc2ccccc2)no1
Second: CN(C)CCCN(C(=O)CCc1ccccc1)c1nc2ccc(F)cc2s1.Cl
The “hERG current change (%, negative = inhibition) at 10uM” value of the first is higher: 12.9% for the first, -70.1% for the second.

Going from `Cc1ccc2c(CN(C)Cc3cccc(Cl)c3)cc(=O)oc2c1C` to `COC(=O)C1=C(C)N(CC2CC2)C(=NCc2cccc(Cl)c2)N[C@H]1c1ccccc1`, the “hERG current change (%, negative = inhibition) at 10uM” value falls from 12% to -72.3%.

Compared with `COc1ccccc1NC(=S)N1CC(C)OC(C)C1` (stereo not drawn), `COc1cc(NC(=O)c2ccc(-c3ccc(Br)cc3)o2)ccc1NC(=O)C(C)C` is lower in “hERG current change (%, negative = inhibition) at 10uM” value: 19.5% for the first, -26.1% for the second.

Going from `COc1cccc(N2CCN(C(=O)CN(C)S(=O)(=O)c3ccc4c(c3)c(=O)n(C)c(=O)n4C)CC2)c1` to `O=C(CSc1ccc(Cl)cc1)Nc1ccc(N2CCN(c3ccccc3)CC2)c(F)c1`, the “hERG current change (%, negative = inhibition) at 10uM” value rises from -10.8% to 24.9%.

First: CC(C)(C)OC(=O)CNC(=O)c1nc[nH]c1C(=O)NCC(=O)OC(C)(C)C
Second: Cn1ccnc1C(O)c1cc(C(C)(C)C)c(O)c(C(C)(C)C)c1 (stereo not drawn)
The “hERG current change (%, negative = inhibition) at 10uM” value of the first is higher: 3.98% for the first, -37.3% for the second.

First: CN(C(=O)COC(=O)CNS(=O)(=O)/C=C/c1ccccc1)C1CCS(=O)(=O)C1 (stereo not drawn)
Second: COC(=O)C1=C(C)N(Cc2ccccc2)C(=O)N[C@H]1c1ccccc1
The “hERG current change (%, negative = inhibition) at 10uM” value of the first is higher: 23.3% for the first, -13.5% for the second.

First: CCN(CC1COc2ccccc2O1)C(=O)CN1C(=O)NC(C)(c2ccc(C)cc2)C1=O (stereo not drawn)
Second: COC(=O)C1=C(C)N(Cc2ccccc2)C(=O)N[C@H]1c1ccc(Br)cc1
The “hERG current change (%, negative = inhibition) at 10uM” value of the first is lower: -28.8% for the first, -10.9% for the second.

First: COCCN=C1N[C@@H](c2ccccc2)C(C(=O)OC)=C(C)N1Cc1ccccc1
Second: COC(=O)C1=C(C)N(Cc2ccccc2)C(=NCCCCO)N[C@H]1c1ccccc1
The “hERG current change (%, negative = inhibition) at 10uM” value of the first is higher: -16.8% for the first, -53.2% for the second.

First: COC(=O)C1=C(C)N(Cc2ccccc2)C(=S)N[C@H]1c1ccccc1
Second: COC(=O)C1=C(C)N(Cc2ccccc2)C(=NCC(C)C)N[C@H]1c1ccccc1
The “hERG current change (%, negative = inhibition) at 10uM” value of the first is higher: -2.64% for the first, -55.9% for the second.

First: COCCN=C1N[C@@H](c2ccc(Br)cc2)C(C(=O)OC)=C(C)N1Cc1ccccc1
Second: COC(=O)C1=C(C)N(Cc2ccccc2)C(=NCCCCO)N[C@H]1CCc1ccccc1
The “hERG current change (%, negative = inhibition) at 10uM” value of the first is lower: -55.3% for the first, -43.3% for the second.

Compared with `CCN1C(=NCCCCO)N[C@@H](c2cccc(C(F)(F)F)c2)C(C(=O)OC)=C1C`, `COC(=O)C1=C(C)N(CC2CC2)C(=NCc2cc(OC)c(OC)c(OC)c2)N[C@H]1c1ccccc1` is lower in “hERG current change (%, negative = inhibition) at 10uM” value: 5.89% for the first, -17.5% for the second.

Going from `O=S(=O)(NCCN1CCCC1)c1ccc(Br)cc1` to `Cc1ccc(S(=O)(=O)N(CCC#N)CCN2CCCC2)cc1`, the “hERG current change (%, negative = inhibition) at 10uM” value falls from -8.08% to -21.9%.

Compared with `N#CCCN(CCN1CCCC1)S(=O)(=O)c1ccc(-c2ccc([N+](=O)[O-])cc2)cc1`, `CCN(CC)S(=O)(=O)c1ccc(S(=O)(=O)N2CCN(CCC#N)CC2)cc1` is higher in “hERG current change (%, negative = inhibition) at 10uM” value: -79.1% for the first, 8.45% for the second.

Compared with `Cc1oc2cc(O)ccc2c(=O)c1Oc1ccccc1`, `Cc1ccc(-c2noc(CCC(=O)NCc3ccccc3CN3CCOCC3)n2)cc1` is lower in “hERG current change (%, negative = inhibition) at 10uM” value: -10.2% for the first, -36.5% for the second.

First: COC1=CC(=O)C[C@@H](C)[C@]12Oc1c(Cl)c(OC)cc(OC)c1C2=O
Second: COC(=O)N/N=C\c1ccc(-c2cc(Cl)c(Cl)cc2Cl)o1
The “hERG current change (%, negative = inhibition) at 10uM” value of the first is lower: -9.99% for the first, -1.58% for the second.

Going from `C=CCSc1ncccc1C(=O)NCCc1ccc(Cl)cc1` to `O=C(CCc1nc(-c2ccc(Cl)cc2)no1)NCc1ccccc1CN1CCOCC1`, the “hERG current change (%, negative = inhibition) at 10uM” value falls from 6.54% to -65.5%.

First: O=S(=O)(Nc1nc2ccc(S(=O)(=O)N3CCCC3)cc2s1)c1ccc(F)cc1
Second: O=S(=O)(c1cccc2cccnc12)N1CCN(Cc2ccccc2)CC1
The “hERG current change (%, negative = inhibition) at 10uM” value of the first is lower: -2.68% for the first, -0.188% for the second.

Going from `COCCNc1oc(-c2ccc(C)cc2)nc1C#N` to `Clc1ccc(-c2noc(CN3CCOCC3)n2)cc1`, the “hERG current change (%, negative = inhibition) at 10uM” value falls from 8.26% to 4.83%.

Compared with `CN(C)CCCN(C(=O)CCc1ccccc1)c1nc2ccc(Cl)cc2s1.Cl`, `CN(C)CCCN(C(=O)CCc1ccccc1)c1nc2ccc(Br)cc2s1.Cl` is higher in “hERG current change (%, negative = inhibition) at 10uM” value: -24.4% for the first, -3.24% for the second.

First: Cc1cccc2sc(N(CCCN(C)C)C(=O)CN3C(=O)c4ccccc4C3=O)nc12.Cl
Second: CN(C)CCN(C(=O)CCc1ccccc1)c1nc2c(F)cc(F)cc2s1.Cl
The “hERG current change (%, negative = inhibition) at 10uM” value of the first is higher: -11.2% for the first, -33.4% for the second.

Compared with `Cc1ccccc1/C=N/n1c(-c2ccccn2)n[nH]c1=S`, `O=C(CCc1nc(-c2ccccc2)no1)NCc1ccccc1CN1CCOCC1` is lower in “hERG current change (%, negative = inhibition) at 10uM” value: 14.7% for the first, -10.5% for the second.

In the case of `O=C(C1CCCN(Cc2nc(-c3ccc(Cl)cc3)no2)C1)N1CCOCC1` (stereo not drawn), the “hERG current change (%, negative = inhibition) at 10uM” value is reported as 1.39%.
